This passage reports z-score results from PubChem BioAssay.

The source made the active and inactive calls.

Assay [1] is described as follows: compound effects on lung adenocarcinoma cell viability – A549, calcein-AM fluorescence, 48 h, basal, profiling panel (AID 1162). The note with it: higher = more signal.
A short description of assay [2]: compound effects on differentiated 3T3-L1 adipocyte viability – cell-based, 3T3-L1 adipocytes, calcein-AM fluorescence, 48 h, basal, profiling panel (AID 1163). The note with it: 3T3-L1 adipocytes viability, higher = more signal.
Assay [3] is described as follows: compound effects on hepatocellular carcinoma cell viability – HepG2, calcein-AM fluorescence, 48 h, basal, profiling panel (AID 1164). To be noted: higher = more signal.
Assay [4] can be described thus: compound effects on multiple myeloma cell viability – MM1S, calcein-AM fluorescence, 48 h, basal, profiling panel (AID 1165).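 Note: viability of MM1S multiple myeloma cells under basal unstimulated conditions.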 To be noted: higher = more signal.
Assay [5] can be described thus: calcein-AM signal in unstimulated myeloma cells – cell-based, calcein-AM fluorescence, 48 h, PK04 Diversity Set, profiling panel (AID 1166).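 Note: cells grown under basal conditions without added stimulus.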 The note with it: RPMI8226 myeloma viability, higher = more signal.
The nature of assay [6]: JC-1 mitochondrial signal, unstimulated HepG2 cells – cell-based, JC-1 fluorescence, 24 h, 100 nL compound, profiling panel (AID 1167). The note with it: HepG2 mitochondrial potential, higher = more signal.
The nature of assay [7]: JC-1 mitochondrial signal, unstimulated adipocytes – cell-based, JC-1 fluorescence, 3T3-L1 adipocytes, 24 h, 100 nL compound, profiling panel (AID 1168). To be noted: JC-1 mitochondrial fluorescence, higher = more signal, called active from +8 up or from −8 down.
The nature of assay [8]: JC-1 mitochondrial signal, unstimulated myeloma cells – cell-based, JC-1 fluorescence, RPMI8226, 24 h, 100 nL compound, profiling panel (AID 1169). To be noted: JC-1 mitochondrial potential fluorescence, higher = more signal.
A short description of assay [9]: JC-1 mitochondrial signal, unstimulated MM1S myeloma – cell-based, JC-1 fluorescence, 24 h, 100 nL compound, profiling panel (AID 1170). To be noted: MM1S mitochondrial potential, higher = more signal.
Assay [10] can be described thus: resazurin metabolic signal in A549 cells – cell-based, resazurin fluorescence, 24 h, PK04 Diversity Set, profiling panel (AID 1171). To be noted: A549 viability, higher = more signal, called active from +8 up or from −8 down. (Alamar Blue is a resazurin reagent that responds to reducing activity.)
Note: test concentration not given here.

For `COC(=O)[C@H](C)NC(=O)CCC1CC(OC(=O)NCc2ccc3c(c2)OCO3)CC2(CCCC(COC(=O)NCCCN3CCCC3=O)O2)O1` (stereo not given in full), the z-score in [1] was -0.516; in [2], -0.232; in assay [3], -1.09; in assay [4], -0.375; in assay [5] it was -0.322; in assay [6], -0.815. For the same compound, the z-score in assay [7] is -0.019 (inactive); in assay [8], -0.838; in assay [9] it was 0.224; in [10] it was 0.468 (inactive).
Consider `COc1ccc(COC(=O)NN=C2C[C@@H](O)[C@@H](O)[C@@H]3[C@@H]4C(=O)N(C5CCCCC5)C(=O)[C@@H]4CC[C@@H]23)cc1`, for which the z-score in assay [1] was 0.0391; in [2] it was 1.11; in [3] it was 0.494; in assay [4], 0.419; in [5] it was 0.3; in [6], -0.0284. The z-score in assay [7] was -0.297 (inactive); in [8] it was -0.375; in assay [9], -0.269; in assay [10], -0.533 (inactive).
`CCC1=NOC(CCC2CC(OC(=O)NCc3cccc4c3OCO4)CC3(CCCC(COC(=O)NCCc4ccc(Cl)cc4)O3)O2)C1` (stereo not given): the z-score in assay [1] was -0.584; in assay [2], -0.55; in assay [3], -0.303; in assay [4], 0.396; in assay [5] it was -0.961; in [6] it was -0.803. In addition, the z-score was 0.453 (inactive) in [7], 0.0772 in [8], -0.398 in [9] and 0.137 (inactive) in assay [10].
Turning to `CO[C@H]1COC(=O)CC=C[C@@H](C)COC(=O)[C@H]2CCCN2C(=O)CC=C[C@H]1C`, the z-score is 1.22 in assay [1]; -0.429 in assay [2]; 0.707 in [3]; 0.462 in assay [4]; 0.18 in assay [5]; 0.722 in [6]. The z-score in [7] was 0.00299 (inactive); in assay [8] it was 0.418; in assay [9], 0.748; in assay [10] it was -0.823 (inactive).
Regarding `C=CC[C@@H]1C=CC(ON=C(C)C)[C@@H](CO)O1` (stereo not given in full), the z-score is 1.08 in [1]; -0.521 in assay [2]; 0.389 in assay [3]; 0.255 in assay [4]; -0.153 in [5]; -0.459 in assay [6]. The z-score in assay [7] was -0.346 (inactive); in assay [8] it was 0.00663; in assay [9], -0.644; in assay [10] it was -0.816 (inactive).
On to `COC(=O)[C@H](C)NC(=O)CCC1CC(OC(=O)NCc2cccc3ccccc23)CC2(CCCC(COC(=O)NCCC(C)C)O2)O1` (stereo not given in full), for which the z-score in assay [1] was 0.505; in [2], -0.0667; in [3], -1.75; in [4], -3.38; in assay [5], -3.49; in assay [6], -0.653. In addition, the z-score in [7] is 0.112 (inactive); in assay [8] it was -0.51; in assay [9], -1.82; in assay [10] it was 0.236 (inactive).
For `CC(CCN1CCCCc2nc(C)c(C)cc21)=NOC[C@@H](O)[C@H]1O[C@@H]2OC(C)(C)O[C@@H]2[C@H]1O`, the z-score in [1] is -0.638; in [2], -0.566; in assay [3], -1.33; in [4], -0.22; in [5], -0.177; in assay [6], -0.536. The z-score is -1.31 (inactive) in assay [7], -0.0542 in [8], -0.477 in assay [9] and 0.0214 (inactive) in assay [10].
As for `O=C1C[C@H](c2ccccc2)[C@H](c2ccc(Br)cc2)O1`, the z-score is 1.43 in assay [1]; 0.172 in [2]; -0.0656 in assay [3]; 0.342 in assay [4]; 1.08 in [5]; 1.19 in [6]. Also, the z-score in assay [7] is 0.268 (inactive); in [8], 0.563; in assay [9] it was 0.891; in assay [10], -0.317 (inactive).
On to `CCN1C(C)=C(C(=O)OC)[C@@H](c2ccccc2)N2C(=O)[C@](O)(C(=O)OC)CC(C(C)=O)=C12`, for which the z-score in assay [1] was 0.836; in [2], -0.697; in assay [3] it was 0.634; in [4], 0.339; in assay [5] it was 0.791; in [6] it was 0.93. Besides, the z-score in assay [7] is 0.935 (inactive); in [8], 0.138; in [9] it was 0.146; in [10], -0.256 (inactive).
For the compound `COC(=O)CC=C1c2ccccc2[C@H](OC)[C@H]1C`, the z-score in assay [1] was 0.16; in [2] it was -0.116; in assay [3], -0.379; in assay [4], -0.458; in assay [5] it was -1.22; in assay [6] it was -0.8. In addition, the z-score in assay [7] was -0.272 (inactive); in assay [8] it was 0.539; in [9], -0.707; in assay [10], -0.397 (inactive).
For the compound `COc1ccc(COC(=O)NN=C2C[C@@H](O)[C@@H](O)[C@@H]3[C@@H]4C(=O)N([C@@H](C)c5ccccc5)C(=O)[C@@H]4CC[C@@H]23)cc1`, the z-score in [1] was -0.173; in [2], 0.0685; in [3], -0.966; in assay [4], 0.434; in [5], -1.26; in assay [6] it was -0.697. Besides, the z-score in [7] is -0.132 (inactive); in assay [8], -0.189; in assay [9] it was -0.369; in [10] it was 0.0487 (inactive).
Regarding `C[C@@H](c1ccccc1)N1C(=O)[C@H]2[C@H]3[C@H](O)[C@H](O)CC(=NNC(=O)OCc4ccccc4)[C@@H]3CC[C@H]2C1=O`, the z-score is -0.18 in [1]; -0.506 in assay [2]; -0.468 in assay [3]; 0.399 in [4]; -0.253 in assay [5]; -0.604 in [6]. For the same compound, the z-score in assay [7] is -0.762 (inactive); in assay [8], 0.102; in [9], -0.998; in assay [10] it was -0.427 (inactive).
On to `CCCNC(=O)OC[C@H]1O[C@H](CCON=C2c3cc(OC)ccc3O[C@H](c3cccc(OC)c3)[C@H]2O)C=C[C@@H]1Oc1ccc(OC)cc1`, for which the z-score is 0.111 in assay [1]; 0.752 in assay [2]; -0.0825 in assay [3]; -0.187 in [4]; -0.572 in assay [5]; 1.38 in assay [6]. The z-score in [7] is -1.49 (inactive); in assay [8], 0.0694; in assay [9] it was -0.0229; in [10], 0.409 (inactive).
For the compound `CC(=O)OC[C@H]1O[C@H](CC=NOC(C)CN2CCCCc3nc(C)c(C)cc32)C=C[C@@H]1OC(C)=O` (stereo not given in full), the z-score in assay [1] is -0.348; in assay [2] it was -1.19; in [3], -0.276; in assay [4], 0.0965; in [5] it was -1.26; in assay [6], -0.681. Further, the z-score in assay [7] was -1.05 (inactive); in assay [8], -0.31; in assay [9] it was -0.182; in [10] it was -0.146 (inactive).
